# In PubChem BioAssay AID1788 (Vanderbilt High Throughput Screening Facility, 2009):
# Unmarked numbers belong to inactive results. No rule for the calls is given here.
# System: Phorbol Ester (mouse)
# Test: PubChem AID 1788
# Details: MDS Pharma lead profiling panel, radioligand binding, at 10 µM, active compounds read high
compound,measurement,value
CCOC(=O)N1CCC(NCCNC(=O)c2ccccc2C)CC1,inhibition,25%
